Measured values from PubChem BioAssay AID1159580 (chemical genetic matrix, 2015).
“And” between values parts separate entries of the source, which are not always exact repeats. Equal values may be shown once. The campaign covered roughly 5,500 compounds. About 2,000 (36%) were called active. Roughly 18% stayed inconclusive and do not appear here. Rule as the data show it: active = normalized growth mostly below about 0.91 (no sharp cut-off); inconclusive = no clear call, values can overlap the other calls; inactive = mostly above about 0.92. The list shows a part of the results.

Test: chemical genetic growth profiling, strain panel (AID 1159580);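 also: tested at 20 µM; growth read once vehicle control cultures reached saturation at 30 °C; 1 = growth at the plate median or of vehicle wells; lower values mean less growth of the strain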
Conditions: S. cerevisiae deletion strains, growth OD

Measured: normalized growth

CC(C)=CC1C(CO)C1(C)C (centres undefined)
inactive: locus YAL021C, strain ccr4, stronger effect = lower value 1.01 | locus YAL026C, strain drs2, stronger effect = lower value 1.03 | locus YAL030W, strain snc1, stronger effect = lower value 1.02 | locus YBL061C, strain skt5, stronger effect = lower value 1.02 | locus YBR009C, strain hhf1, stronger effect = lower value 1.03 | locus YBR021W, strain FUR4, stronger effect = lower value 1.02 | locus YBR023C, strain chs3, stronger effect = lower value 1.02 | locus YBR171W, strain sec66, stronger effect = lower value 1.03 | locus YBR229C, strain ROT2, stronger effect = lower value 1.02 | locus YBR231C, strain swc5, stronger effect = lower value 1.02 | locus YBR279W, strain paf1, stronger effect = lower value 1.02 | locus YCL011C, strain gbp2, stronger effect = lower value 1.02 | locus YCL016C, strain dcc1, stronger effect = lower value 1.02 | locus YCL029C, strain bik1, stronger effect = lower value 0.994 | locus YCL061C, strain MRC1, stronger effect = lower value 1.01 | locus YCL069W, strain vba3, stronger effect = lower value 1.01 | locus YCR088W, strain abp1, stronger effect = lower value 1.02 | locus YDL005C, strain med2, stronger effect = lower value 1.03 | locus YDL035C, strain GPR1, stronger effect = lower value 1.03 | locus YDL040C, strain nat1, stronger effect = lower value 1.02 | locus YDL074C, strain BRE1, stronger effect = lower value 1.03 | locus YDL101C, strain DUN1, stronger effect = lower value 1.03 | locus YDL185W, strain tfp1, stronger effect = lower value 0.999 | locus YDL192W, strain arf1, stronger effect = lower value 1.01 | locus YDR001C, strain nth1, stronger effect = lower value 1.01 | locus YDR069C, strain doa4, stronger effect = lower value 1.04 | locus YDR101C, strain arx1, stronger effect = lower value 1 | locus YDR137W, strain rgp1, stronger effect = lower value 1.04 | locus YDR159W, strain sac3, stronger effect = lower value 1.03 | locus YDR162C, strain NBP2, stronger effect = lower value 1.03 | locus YDR195W, strain ref2 0.992 | locus YDR297W, strain sur2, stronger effect = lower value 1.03 | locus YDR318W, strain mcm21, stronger effect = lower value 0.995 | locus YDR334W, strain swr1, stronger effect = lower value 1.02 | locus YDR335W, strain msn5, stronger effect = lower value 1.02 | locus YDR388W, stronger effect = lower value 0.999 | locus YDR392W, strain spt3, stronger effect = lower value 0.981 | locus YDR502C, strain sam2, stronger effect = lower value 0.994 | locus YEL003W, strain gim4, stronger effect = lower value 1.02 | locus YEL037C, strain rad23, stronger effect = lower value 1.02 | locus YEL061C, strain CIN8 (second series), stronger effect = lower value 1.01 | locus YEL061C, strain CIN8, stronger effect = lower value 1.01 | locus YER015W, strain faa2, stronger effect = lower value 1.02 | locus YER016W, strain bim1, stronger effect = lower value 1.02 | locus YER110C, stronger effect = lower value 1.01 | locus YER111C, strain swi4, stronger effect = lower value 1.02 | locus YER155C, strain BEM2 (second series), stronger effect = lower value 1.04 | locus YER155C, strain BEM2, stronger effect = lower value 1.01 | locus YER167W, strain BCK2, stronger effect = lower value 1.02 | locus YFR010W, strain ubp6, stronger effect = lower value 1.03 | locus YGL078C, strain dbp3, stronger effect = lower value 1 | locus YGL086W, strain mad1, stronger effect = lower value 1.01 | locus YGL167C, strain pmr1, stronger effect = lower value 1.02 | locus YGL173C, strain kem1, stronger effect = lower value 1.02 | locus YGL227W, strain vid30, stronger effect = lower value 1.02 | locus YGL240W, strain doc1, stronger effect = lower value 1.04 | locus YGL248W, strain PDE1, stronger effect = lower value 1.03 | locus YGL253W, strain hxk2, stronger effect = lower value 1.02 | locus YGR078C, strain PAC10, stronger effect = lower value 1.04 | locus YGR135W, strain pre9, stronger effect = lower value 1.01 | locus YGR252W, strain gcn5, stronger effect = lower value 0.989 | locus YHR013C, strain ard1, stronger effect = lower value 1.04 | locus YHR027C, strain rpn1, stronger effect = lower value 1.02 | locus YHR030C, strain SLT2, stronger effect = lower value 1.02 and 0.985 | locus YHR079C, strain IRE1 (second series), stronger effect = lower value 1.01 | locus YHR079C, strain IRE1, stronger effect = lower value 0.994 | locus YHR094C, strain hxt1, stronger effect = lower value 0.984 | locus YHR129C, strain ARP1, stronger effect = lower value 1.02 | locus YHR142W, strain chs7, stronger effect = lower value 1.01 | locus YHR200W, strain rpn10, stronger effect = lower value 1 | locus YIL066C, strain RNR3, stronger effect = lower value 1.04 | locus YIL073C, strain SPO22, stronger effect = lower value 1.02 | locus YIL125W, strain kgd1, stronger effect = lower value 1.01 | locus YIR030C, strain dcg1, stronger effect = lower value 1 | locus YJL092W, strain hpr5, stronger effect = lower value 1.01 | locus YJL095W, strain BCK1 (second series), stronger effect = lower value 1.02 | locus YJL095W, strain BCK1, stronger effect = lower value 1.04 and 0.986 | locus YJL115W, strain asf1, stronger effect = lower value 1.02 | locus YJL129C, strain trk1, stronger effect = lower value 1.02 | locus YJL134W, strain LCB3, stronger effect = lower value 1.02 | locus YJL154C, strain vps35, stronger effect = lower value 1 | locus YJL164C, strain tpk1, stronger effect = lower value 1.02 | locus YJL166W, strain qcr8, stronger effect = lower value 1.02 | locus YJL168C, strain set2, stronger effect = lower value 0.997 | locus YJL187C, strain SWE1 (second series), stronger effect = lower value 1.04 | locus YJL187C, strain SWE1, stronger effect = lower value 1.02 | locus YJR043C, strain POL32, stronger effect = lower value 1.04 | locus YJR066W, strain TOR1, stronger effect = lower value 0.957 | locus YKL009W, strain mrt4, stronger effect = lower value 1 | locus YKL068W, stronger effect = lower value 1.01 | locus YKL085W, strain MDH1 (second series), stronger effect = lower value 0.998 | locus YKL085W, strain MDH1, stronger effect = lower value 0.998 | locus YKL160W, strain elf1, stronger effect = lower value 1.01 | locus YKL190W, strain CNB1, stronger effect = lower value 1.02 | locus YKR001C, strain vps1, stronger effect = lower value 1.01 | locus YKR026C, strain gcn3, stronger effect = lower value 0.994 | locus YKR091W, strain srl3, stronger effect = lower value 1.02 | locus YLL001W, strain dnm1, stronger effect = lower value 1.03 | locus YLL026W, stronger effect = lower value 1.02 | locus YLL041C, strain sdh2, stronger effect = lower value 1.01 | locus YLR027C, strain aat2, stronger effect = lower value 1.02 | locus YLR039C, strain RIC1, stronger effect = lower value 1.07 | locus YLR058C, strain SHM2, stronger effect = lower value 1.02 | locus YLR102C, strain apc9, stronger effect = lower value 0.989 | locus YLR113W, strain HOG1, stronger effect = lower value 0.976 | locus YLR221C, strain rsa3, stronger effect = lower value 1.02 | locus YLR258W, strain gsy2, stronger effect = lower value 1.03 | locus YLR262C, strain YPT6 (second series), stronger effect = lower value 1.02 | locus YLR262C, strain YPT6, stronger effect = lower value 1.07 | locus YLR268W, strain sec22, stronger effect = lower value 0.999 | locus YLR320W, strain mms22, stronger effect = lower value 1.04 | locus YLR330W, strain CHS5, stronger effect = lower value 1.02 | locus YLR342W, strain FKS1 (second series), stronger effect = lower value 1.02 | locus YLR342W, strain FKS1, stronger effect = lower value 1.03 | locus YLR357W, strain rsc2, stronger effect = lower value 1.04 | locus YLR370C, strain arc18, stronger effect = lower value 1.01 | locus YLR371W, strain rom2, stronger effect = lower value 1 | locus YLR384C, strain iki3, stronger effect = lower value 0.999 | locus YLR418C, strain cdc73, stronger effect = lower value 0.99 | locus YML016C, strain PPZ1, stronger effect = lower value 1.02 | locus YML032C, strain rad52, stronger effect = lower value 0.997 | locus YML120C, strain ndi1, stronger effect = lower value 1.02 | locus YML124C, strain tub3, stronger effect = lower value 1.01 | locus YMR058W, strain fet3, stronger effect = lower value 1.01 | locus YMR078C, strain ctf18, stronger effect = lower value 0.99 | locus YMR125W, strain sto1, stronger effect = lower value 1.03 | locus YMR129W, stronger effect = lower value 1.01 | locus YMR205C, strain PFK2, stronger effect = lower value 1.04 | locus YMR223W, strain ubp8, stronger effect = lower value 1.01 | locus YMR231W, strain pep5, stronger effect = lower value 1.02 | locus YMR263W, strain SAP30, stronger effect = lower value 1.03 | locus YMR307W, strain GAS1, stronger effect = lower value 1.11 | locus YNL067W, strain RPL9B, stronger effect = lower value 1.04 | locus YNL071W, strain lat1, stronger effect = lower value 1.02 | locus YNL153C, strain GIM3, stronger effect = lower value 1.04 | locus YNL183C, strain NPR1, stronger effect = lower value 0.955 | locus YNL209W, strain ssb2, stronger effect = lower value 1.03 | locus YNL233W, strain BNI4, stronger effect = lower value 1.03 | locus YNL248C, strain rpa49, stronger effect = lower value 1.02 | locus YNL250W, strain rad50, stronger effect = lower value 0.994 | locus YNL271C, strain bni1, stronger effect = lower value 1 | locus YNL298W, strain CLA4, stronger effect = lower value 0.998 | locus YNL307C, strain MCK1, stronger effect = lower value 1.01 | locus YNL322C, strain KRE1 (second series), stronger effect = lower value 1.02 | locus YNR049C, strain mso1, stronger effect = lower value 1.03 | locus YNR052C, strain pop2, stronger effect = lower value 0.995 | locus YOL012C, strain htz1 0.795 | locus YOL147C, strain pex11, stronger effect = lower value 0.993 | locus YOR001W, strain rrp6, stronger effect = lower value 1.01 | locus YOR061W, strain CKA2, stronger effect = lower value 1.02 | locus YOR069W, strain VPS5, stronger effect = lower value 1.02 | locus YOR070C, strain gyp1, stronger effect = lower value 1.02 | locus YOR080W, strain dia2, stronger effect = lower value 1.02 | locus YOR083W, strain WHI5, stronger effect = lower value 1.01 | locus YOR106W, strain vam3, stronger effect = lower value 1.02 | locus YOR136W, strain idh2, stronger effect = lower value 0.991 | locus YOR144C, strain elg1, stronger effect = lower value 0.991 | locus YOR184W, strain ser1, stronger effect = lower value 1.01 | locus YOR231W, strain MKK1, stronger effect = lower value 0.978 | locus YOR265W, strain rbl2, stronger effect = lower value 1.02 | locus YOR270C, strain vph1, stronger effect = lower value 1.03 | locus YOR290C, strain snf2, stronger effect = lower value 0.991 | locus YOR316C, strain cot1, stronger effect = lower value 0.991 | locus YPL051W, strain arl3, stronger effect = lower value 1.01 | locus YPL078C, strain atp4, stronger effect = lower value 1.01 | locus YPL106C, strain sse1, stronger effect = lower value 1.01 | locus YPL240C, strain hsp82, stronger effect = lower value 1.03 | locus YPL241C, strain CIN2, stronger effect = lower value 1.02 | locus YPL256C, strain CLN2, stronger effect = lower value 0.97 | locus YPR119W, strain clb2, stronger effect = lower value 0.989 | locus YPR141C, strain kar3, stronger effect = lower value 1 | locus YPR163C, strain tif3, stronger effect = lower value 0.99 | locus YPR167C, strain met16, stronger effect = lower value 1.01 | strain wtn01, stronger effect = lower value 0.99
